TGFb SMAD3 inh = inhibitors of TGF-b signaling; AID 588855; HepG2 CAGA-GFP TGF-b/SMAD3 reporter, GFP fluorescence, 18 h; TGF-beta stimulated, 500 pg/mL final; hit rate 1.2% among 410,000; Potency, µM (top dose mostly 46.1 µM), usual class: inhibitors; note: nearly all actives have a fitted effect of over 65% in size
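Inhibition was scored as loss of TGF-beta-induced (500 pg/mL final, 18 hours, 37 degrees C) GFP in HEPG2 cells carrying a CAGA-GFP reporter, in DMEM with 1% FBS. Well GFP was summed per cell; Activity was normalised to unstimulated and stimulated DMSO wells, then concentration-response fitting.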
DRD3 agonist = D3 dopamine receptor (human) agonism; P35462; D3R DiscoveRx beta-arrestin cells, luminescence, 90 min; max activation, %; hit rate 0.58% among 410,000; in the data active = max activation above about 30%
Target sequence (P35462 whole entry, looked up): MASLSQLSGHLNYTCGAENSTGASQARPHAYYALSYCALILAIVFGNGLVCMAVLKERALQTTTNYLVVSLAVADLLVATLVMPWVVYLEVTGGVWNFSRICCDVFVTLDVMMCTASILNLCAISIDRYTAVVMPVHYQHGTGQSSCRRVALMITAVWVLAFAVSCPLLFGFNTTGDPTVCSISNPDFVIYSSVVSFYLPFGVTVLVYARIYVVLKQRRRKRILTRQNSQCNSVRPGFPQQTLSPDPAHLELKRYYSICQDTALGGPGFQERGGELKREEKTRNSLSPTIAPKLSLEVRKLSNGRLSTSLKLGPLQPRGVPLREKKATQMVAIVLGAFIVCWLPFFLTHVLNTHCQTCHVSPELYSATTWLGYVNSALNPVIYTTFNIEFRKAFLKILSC
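Agonist-mode cell screen: cells plated at 1500/well and incubated overnight at 37 °C, then exposed to library compounds for 90 min at 37 °C. Detection reagent was added for 30–60 min at room temperature, and luminescence was read.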
HepG2 tox = HepG2 cytotoxicity, counter-screen for TGF-b inhibitors; HepG2 CAGA-GFP viability, ATP luminescence, 18 h; Potency, µM (doses to about 46.1 µM), most hits filed as cytotoxic; hit rate 0.76% among 410,000; AID 588856
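HepG2 CAGA-GFP cells (1000/well, DMEM with 1% FBS) received compound, then TGF-beta at 500 pg/mL final, and were incubated 18 hours at 37 degrees C. Viability was read by CellTiter-Glo luminescence. Media-only wells were set as complete cell-killing and DMSO as no toxicity.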
D3 antag = antagonists of human D3 dopamine receptor; P35462; D3R cells, DiscoveRx beta-arrestin luminescence, antagonist mode; active compounds read low; max response, negative = inhibition, %; hit rate 2.5% among 360,000; AID 652054; in the data active = max response below about -50%; inconclusive = no clear call, values can overlap the other calls
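Cells expressing the human receptor were seeded at 1500 cells/well, incubated overnight at 37 degrees C in 5% CO2, then exposed to library compounds with dopamine controls for 90 minutes at 37 degrees C before luminescent detection.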
ATXN viability = reduces viability in counter-screen for ATXN expression inhibitors. S2 cells (HEK-293 line with an ATXN2-luciferase reporter) viability, CellTiter-Fluor protease fluorescence, 24 h. Potency, µM (top dose mostly 56.7 µM), actives largely listed as cytotoxic. hit rate 0.49% among 400,000; note: nearly all actives have a fitted effect of over 40% in size
ATXN2 expr inh = reduces ATXN2 reporter expression in HEK-293 cells; AID 1745845; Potency, µM (highest dose often 57 µM), most hits filed as inhibitors; hit rate 0.72% among 360,000; HEK-293 ATXN2-luciferase reporter, luminescence, 24 h; note: nearly all actives have a fitted effect of over 55% in size
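ATXN2-luciferase reporter cells (luciferase flanked by upstream and downstream ATXN2 gene portions) were treated 24 h at 37 °C with compounds at up to 57 uM. SteadyGlo luminescence gave expression; GF-AFC fluorescence gave viability.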
A number is an active result; . = inactive; ? = inconclusive; / = no result shown; [ ] = dose if it differs, or a comment. Rows were chosen to be rich in hits. Some 4.7% of all compounds tested hit in one or more screens of this group. Unless noted, calls come from the whole dose curve; as a rule, active = well fitted curve in the direction sought with a large enough effect; inconclusive = small, poorly fitted or top-dose-only effect, or another doubt; inactive = no such curve, though single readings can be large; an effect the other way counts as inactive or inconclusive.

SMILES	TGFb SMAD3 inh	DRD3 agonist	HepG2 tox	D3 antag	ATXN viability	ATXN2 expr inh
O=C(NCCCN1CCCC1=O)c1cccc(N2CCCC2=O)c1	.	.	.	.	.	.
COc1ccc(Br)cc1CNC(=O)Cn1ncn2nc(-c3cccs3)cc2c1=O	.	.	.	/	.	.
Cc1c(C(=O)N2CCN(C)CC2)sc2ncnc(NCC3(c4ccccc4)CCOCC3)c12	/	/	/	/	.	/
C[C@H]1CN([C@@H](C)CO)C(=O)Cc2cc(NS(C)(=O)=O)ccc2O[C@@H]1CN(C)Cc1ccc(Cl)c(Cl)c1	11µM	.	.	.	?	.
O=C(CCN1C(=O)C2C3C=CC(C3)C2C1=O)N1CCN(c2ccccc2Cl)CC1 (stereo unspecified)	.	.	.	-80	.	.
CC1(C)CNc2cc(NC(=O)c3cccnc3NCc3ccncc3)ccc21	/	/	/	/	/	.
COc1ccc(NC(=O)C(=O)NCCN2CCN(C(=O)c3ccco3)CC2)cc1	.	56	.	.	.	.
COc1ccc(C(=O)Nc2cccc(OCc3cc(=O)n4c5c(sc4n3)CCCC5)c2)cc1	.	.	.	/	.	.
NC[C@H]1O[C@H](O[C@H]2[C@H](O)[C@@H](O[C@H]3O[C@H](CO)[C@@H](O)[C@H](N)[C@H]3O)[C@H](N)C[C@@H]2N)[C@H](O)[C@@H](O)[C@@H]1O	/	.	/	/	.	/
CCOC(=O)C(CCSC)Nc1nc(Cl)nc(Nc2ccc(Cl)cc2)n1 (stereo unspecified)	?	.	.	-58	.	.
Cn1cccc1/C=C(/C#N)C(N)=S	.	.	.	-63.3	.	.
O=C(Oc1oc(-c2ccco2)nc1C=Nc1ccccc1)c1ccco1	.	.	.	-50	.	.
CC1CN(CC(=O)NCC2(N3CCOCC3)CCCC2)Cc2cc(Cl)ccc2O1 (stereo unspecified)	/	/	/	/	.	/
COc1ccc(NC(=S)N(CCCN2CCN(C)CC2)Cc2cccs2)cc1	.	.	.	.	.	.
CCOC(=O)N1CCc2c(sc3c2c(=O)n(CCc2ccccc2)c(=O)n3CC(=O)Nc2ccccc2C)C1	.	.	.	/	/	/
Cc1c(C(=O)Nc2nccs2)sc2nc(-c3cccs3)cc(C(F)(F)F)c12	.	.	.	.	?	25.1µM
C[C@@H]1CN(Cc2ccc(F)cc2)[C@@H](C)CN1C(=O)c1cc2c(C(=O)C(=O)N(C)C)cn(C)c2cc1Cl	/	/	/	/	/	.
COC(=O)C1=C(C(C)=O)C(c2ccc(C)cc2)n2nnnc2N1 (stereo unspecified)	.	.	.	?	.	.
COc1ccc(N2C(=O)[C@@H]3C[C@H]2CN3Cc2cccn2-c2nccs2)cc1Cl	/	/	/	/	.	/
O=C(COc1ccccc1F)NC1CCN(Cc2ccccc2)CC1	.	.	.	-65	.	.
c1ccc2c(c1)CCc1ccccc1N2	/	/	/	/	.	.
CCCCCCCCCn1ccc(=N)cc1	?	.	.	.	.	2.1µM
COc1ccc2c(C(=O)NCc3ccc4c(c3)OCO4)c(-c3ccc(S(C)(=O)=O)cc3)sc2c1	.	.	.	.	35.5µM	?
O=C(NCCN1CCOCC1)c1ccccc1N1C(=O)[C@@H]2Cc3c([nH]c4ccccc34)C(c3ccccc3)N2C1=O (stereo partly specified)	.	.	.	.	.	.
N[C@H](C(=O)O)[C@@H]1CC(Cl)=NO1	/	.	/	/	/	/
SMILES	TGFb SMAD3 inh	DRD3 agonist	HepG2 tox	D3 antag	ATXN viability	ATXN2 expr inh
CCC(Oc1ccc(F)cc1)C(=O)Nc1nc2c(s1)CCCC2 (stereo unspecified)	.	.	.	/	/	/
COc1ccccc1NC(=S)NNC(=O)c1ccccc1	.	.	.	-72	.	.
CC1=C(C(=O)OCc2ccccc2)N2C(=O)[C@@H](NC(=O)OCc3ccccc3)[C@H]2SC1	.	/	.	/	/	/
COc1cc(CNCCN2CCOCC2)ccc1OCc1ccc(Cl)cc1	.	.	.	.	.	.
Cn1cc(C(=O)N/N=C/c2ccc3c(c2)OCO3)c2ccccc21	.	.	.	.	?	.
COc1cc(N(C)C)ccc1C=c1c2ccccc2n2c1cc(-c1ccccc1)[n+]2C	3.5µM	.	.	.	12µM	12µM
Cc1c(C(=O)Nc2ccc(C(C)C)cc2)sc2nc3n(c(=O)c12)CCC3	.	.	.	/	/	/
Cc1cc([N+](=O)[O-])ccc1-c1ccc(/C=N/NC(=O)c2ccc(Br)o2)o1	?	.	.	-54	?	?
CCCn1c(C)cc(C(=O)COc2ccc(C)nc2[N+](=O)[O-])c1C	.	.	.	.	.	.
Cc1cc(Nc2ccccc2C)nc(-n2nc(C)cc2C)n1	?	.	.	/	/	/
COc1ccc(C(=O)NCCn2cc(SCc3c(F)cccc3Cl)c3ccccc32)cc1	15.8µM	.	.	/	14.1µM	?
CC(=O)c1ccc(NC(=O)Cn2ncc3c4ccccc4n(Cc4ccccc4)c3c2=O)cc1	.	.	.	/	.	.
CN(C)CCCN(C(=O)c1ccc(Br)s1)c1nc2ccc(F)cc2s1	.	.	.	/	.	.
COc1cc(NC(=O)c2cc3cccc(OC)c3o2)cc(C(=O)Nc2cccc(C(F)(F)F)c2)c1	?	46.4	.	.	?	?
CC(C)c1ccc(OCC(O)CN2CCN(c3ccccc3)CC2)cc1 (stereo unspecified)	.	45	.	?	?	.
CCN1CCN(c2ccc(NC(=O)COc3ccc(Cl)cc3C)cc2)CC1	.	.	.	-52	.	.
Cc1c(C(=O)O)sc2nc(-c3cccs3)cc(C(F)(F)F)c12	.	.	.	.	.	.
CCCCC[C@H](O)/C=C/[C@H]1CCC(=O)[C@@H]1CCCCCCC(=O)N1CCCCC1CO (stereo partly specified)	.	30	.	.	/	?
CS(=O)(=O)N1CCN(Cc2cc3nc(-c4cccc5[nH]ncc45)nc(N4CCOCC4)c3s2)CC1	.	/	.	/	/	?
O=c1[nH]c2ccccc2n1CCCN1CCCCC1	.	.	.	-61	.	.[11.3 µM]
CCOC(=O)N1CCN(c2cc(=O)n(-c3ccc(OCC)cc3)c(=O)[nH]2)CC1	.	.	.	.	.	.
Cc1cccc(N2CCN(C(=O)c3c(C)oc4nc(C)nc(N5CCCC5)c34)CC2C)c1 (stereo unspecified)	?	.	.	/	/	/
O=C(c1ccco1)N1CCN(CC(O)COc2ccc(Br)cc2)CC1 (stereo unspecified)	.	35	.	.	.	.
Cc1ccc(-c2cn3c(n2)sc2cc(C(=O)NCCCN4CCCCCC4)ccc23)cc1	.	.	10µM	/	/	/
CCCCCn1c(CN2CCN(c3cc(Cl)ccc3C)CC2)nc2c1c(=O)[nH]c(=O)n2C	.	87	.	.	.	.
CC(=NNC(=S)Nc1ccccc1)c1ccccn1	?	.	.	.	?	/
Cc1cc(C)c(OCC(=O)Nc2ccc(NC(=O)c3ccco3)cc2)c([N+](=O)[O-])c1	.	.	.	.	.	.
Cc1[nH]n2c(=O)cc(-c3ccc(Cl)cc3)nc2c1-c1ccccc1	10µM	.	.	/	.	3.5µM
COc1ccccc1CNC(=O)C(NS(=O)(=O)c1ccc2c(c1)CCN2C(C)=O)C(C)C (stereo unspecified)	.	.	.	/	.	.

From PubChem
